# According to PubChem BioAssay AID488969 (Vanderbilt High Throughput Screening Facility, 2010):
# The full ranking holds about 110,000 compounds; the median of “z-score” is about -0.1, and the highest 2% start at about 2. This excerpt belongs to a sample that is enriched for the highest values. Active and inactive are the calls of the source.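 The calls were made as follows: active = z-score in the third read window above 3 or below -3; inactive = the rest.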
# Molecular target: Metabotropic glutamate receptor 8 (Rattus norvegicus) (UniProt P70579)
# Sequence (P70579 whole entry, looked up): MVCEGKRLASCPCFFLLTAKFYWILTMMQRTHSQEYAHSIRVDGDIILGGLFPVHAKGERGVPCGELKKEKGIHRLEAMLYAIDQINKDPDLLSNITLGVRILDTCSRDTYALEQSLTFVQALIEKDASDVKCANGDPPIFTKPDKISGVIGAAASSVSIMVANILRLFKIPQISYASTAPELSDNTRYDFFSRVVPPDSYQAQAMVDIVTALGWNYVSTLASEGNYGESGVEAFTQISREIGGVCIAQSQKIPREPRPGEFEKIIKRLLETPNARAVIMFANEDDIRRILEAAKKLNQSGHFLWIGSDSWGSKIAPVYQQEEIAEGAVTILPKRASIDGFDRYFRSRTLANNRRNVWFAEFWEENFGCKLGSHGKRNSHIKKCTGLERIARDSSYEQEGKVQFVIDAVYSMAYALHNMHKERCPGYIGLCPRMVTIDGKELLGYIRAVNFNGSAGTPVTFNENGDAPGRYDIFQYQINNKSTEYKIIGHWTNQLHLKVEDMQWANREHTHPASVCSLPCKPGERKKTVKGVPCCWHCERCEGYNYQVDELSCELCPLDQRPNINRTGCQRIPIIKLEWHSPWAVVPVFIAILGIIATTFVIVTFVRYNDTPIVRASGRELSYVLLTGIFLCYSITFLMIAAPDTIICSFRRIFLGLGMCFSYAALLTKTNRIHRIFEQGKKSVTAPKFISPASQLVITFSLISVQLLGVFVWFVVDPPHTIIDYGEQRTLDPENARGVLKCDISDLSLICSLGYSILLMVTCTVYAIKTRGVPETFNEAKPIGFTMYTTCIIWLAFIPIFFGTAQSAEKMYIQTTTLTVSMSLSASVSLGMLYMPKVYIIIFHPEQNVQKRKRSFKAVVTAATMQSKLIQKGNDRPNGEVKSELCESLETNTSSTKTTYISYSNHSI
# Experiment: mGluR8 Gi/Go-coupled signaling modulation – cell-based, rat, thallium flux, HTS, primary screen (AID 488969)
# Conditions: HEK293 rat mGluR8, GIRK (G protein-gated inwardly rectifying potassium channel) thallium flux, FluoZin2; at 10 µM; stronger effect = higher value; submaximal glutamate (EC20) added with thallium
row,Compound,z-score
1,CC(/C=N/n1c(-c2ccccc2)n[nH]c1=S)=C\c1ccco1,6.02 (active)
2,C=C(C)CNC(=S)N/N=C(\C)c1ccc(OC)cc1,-1.56
3,Cc1ccc(/C(O)=C2/C(=O)C(=O)N(CCN3CCOCC3)C2c2cccs2)cc1 (configuration not stated),-0.157
4,CC1CN(S(=O)(=O)c2cccc(C(=O)Nc3ccc4c(c3)CCC4)c2)CC(C)O1 (configuration not stated),-0.053
5,CCOc1ccc(N=Cc2c(C)[nH]n(-c3nc4ccccc4[nH]3)c2=O)cc1,0.0911
6,Cc1ccccc1C(=O)Nc1ccccc1C(=O)N/N=C\c1ccco1,5.6 (active)
7,CN1CCN(CCCNC(=O)c2ccc(CSCc3cccc(Cl)c3)o2)CC1,1.35
8,C=CCOC(=O)Nc1c(C(=O)OC)[nH]c2ccc(Cl)cc12,-0.103
9,S=c1[nH]nc(-c2ccccc2)n1/N=C/c1cccs1,0.587
10,CCCC(=O)N1CC(=O)Nc2ccc(F)cc2C1c1ccccc1 (configuration not stated),-0.534
11,O=C1CC(c2ccncc2)c2cc3c(cc2N1)OCCO3 (configuration not stated),7.59 (active)
12,CCC/C(=N\NC(=O)c1csc(C)c1C)c1cccs1,0.475
13,CC(=O)C1=C(c2ccccc2)NC(=S)NC1c1cc(Cl)c(OC(C)C)c(Cl)c1 (configuration not stated),0.616
14,COC(=O)c1cccc(NC(=O)CCc2ccccc2)c1,-0.143
15,Cn1c(=O)c([N+](=O)[O-])c(NCc2ccccc2)c2ccccc21,-0.608
16,CCC(C)NC(=O)c1ccccc1NC(=O)Nc1ccccc1 (configuration not stated),6.32 (active)
17,C=CCNC(=S)NNC(=O)c1ccc(OCCC)cc1,0.095
18,CC(C)=C1SC(N2CCCCC2)=NC1=O,1.93
19,N#CC1=C(SCC(=O)NCc2ccccc2)NC(=O)CC1c1ccco1 (configuration not stated),1.77
20,Cc1noc(C)c1C(=O)NCCc1ccc(Cl)cc1,-0.377
21,O=C(CCCCl)NC(=S)Nc1cc(C(F)(F)F)ccc1N1CCOCC1,0.012
22,COc1c(Cl)cc(Cl)cc1C(=O)Nc1ccc(NC(=O)c2cccs2)cc1,0.021
23,Cc1cc(C)nc(N/N=C/c2ccccc2OCc2cccc(Br)c2)n1,-0.027

row,Compound,z-score
1,Cc1ccc(NC(=O)NC2CCN(S(=O)(=O)c3ccc(F)cc3)CC2)cc1,0.564
2,CS(=O)(=O)N1CCC(C(=O)Nc2ccc3c(c2)OCCO3)CC1,0.0973
3,O=C(NCCN1CCCCC1)c1ccco1,0.151
4,CCCCC(=O)Nc1nc2ccc3nc(C)sc3c2s1,-0.125
5,CC(=O)N1CCN(CC(O)COc2ccc(OCc3ccccc3)cc2)CC1 (configuration not stated),0.0259
6,O=C(c1cnn2c(C(F)(F)F)cc(-c3ccccc3)nc12)N1CCCc2ccccc21,-0.322
7,O=C(CSc1nnnn1-c1cccc2c1CCCC2)N1CCCC1,0.0215
8,N#Cc1c2n(c(=O)[nH]c1=O)CCCCC2,-0.0381
9,CCSc1cc(N2CCCC2)nc(-c2ccccc2Cl)n1,-0.31
10,CCCC(=O)Nc1ccc(C(=O)N/N=C2\CC(=O)CC(C)(C)C2)cc1,-0.113
11,CCC(c1nnc(SCC(=O)Nc2nnc(-c3ccccc3)o2)o1)N(C)C (configuration not stated),-0.0751
12,Cc1cccc(-c2nc(CSCC(=O)N3CCN(c4ccccn4)CC3)c(C)o2)c1,-1.37
13,CC1(C)CC(=O)c2sc(NC(=O)CN3C(=O)CCC3=O)nc2C1,2.59
14,c1ccc(-n2cccc2CNC2CCCCC2)cc1,2.02
15,CNC(=S)NN(c1ccccc1)c1ccccc1,-0.0349
16,CCOc1cc2[nH]c(=S)n(CCN3CCCCC3CC)c(=O)c2cc1OCC (configuration not stated),1.73
17,COc1cc(C)c(Br)cc1S(=O)(=O)N1CCCC1,0.188
18,CCOC(=O)c1c(CN(CC)CC)oc2cc(Br)c(O)cc12,-1.27
19,CC(C)NC(=O)NC(=O)COc1ccc(Br)cc1Br,-0.136
20,Cc1ccccc1NC(=S)NC(=O)c1cc(-c2ccccc2)nc2ccccc12,7.41 (active)
21,O=C(Nc1ccccc1N1CCCCC1)c1cccs1,0.223
22,Cc1ccc(NC(=O)COC(=O)CNC(=O)c2ccc(Br)cc2)c(C)c1,-0.336
23,Cc1ccc(C)c(NC(=S)NNC(=O)c2csc3c2CCC(C)C3)c1 (configuration not stated),13.8 (active)

row,Compound,z-score
1,Cc1cc(C)cc(NC(=O)CN(C)S(=O)(=O)c2cnc[nH]2)c1,-0.129
2,CCOc1ccccc1C(=O)N[C@H](C(=O)Nc1nc2c(s1)CCCC2)C(C)C,0.39
3,CCC(=O)n1nc(-c2cccnc2)nc1NCc1ccc(OC)cc1,-5.08 (active)
4,CCOc1ccc(NC(=O)CSCC(=O)O)cc1,-0.178
5,CCN(CC)C(=O)C1CCCN(C(=O)Nc2ccc(NC(=O)N3CCCC(C(=O)N(CC)CC)C3)cc2)C1 (configuration not stated),-0.196
6,CCCC12CN3CCN(CC(C3)/C1=N\NC(=O)Nc1ccccc1)C2,-0.242
7,O=C(C1CCCN1S(=O)(=O)c1cccc2cccnc12)N1CCn2c1nc1ccccc12 (configuration not stated),3.63 (active)
8,CCCCNC(=O)c1ccccc1Cl,-0.135
9,O=C(Nc1nnc(-c2ccccc2Cl)o1)c1nc2ccccc2s1,1.61
10,O=C1c2ccccc2CC1(Cc1ccccc1)Cc1ccccc1,-0.201
11,N#CNC(=Nc1cccc(F)c1)SCc1cccc(F)c1,-0.141
12,Nc1[nH]ncc1N=Nc1ccc(Cl)cc1,-0.104
13,N=C1/C(=C/c2cccn2-c2ccc([N+](=O)[O-])cc2)C(=O)N=C2SC=CN12,-0.214
14,O=C(Cc1ccccc1)N/N=C/c1ccc(OCC(=O)Nc2ccccc2)cc1,-0.147
15,CC(C)c1ccccc1NC(=O)COC(=O)/C=C/c1cccc([N+](=O)[O-])c1,5.9 (active)
16,COc1ccc(NC(=O)C(NC(=O)CC2NC(=O)NC2=O)c2ccccc2)cc1 (configuration not stated),0.0457
17,O=C(Nc1nc2ccc(Cl)cc2s1)c1ccco1,-0.371
18,O=C(CCC1CCCC1)N1CCN(C(=O)c2ccco2)CC1,2.43
19,Cc1cc(Cl)ccc1OCC(=O)NC(=S)Nc1ccccc1N1CCOCC1,0.195
20,CC/C(C)=N/NC(=S)NCc1ccco1,0.0671
21,Cc1cccnc1NC(=S)NC(=O)c1cccs1,0.0645
22,CSc1nc2cc(Cl)ccc2s1,-0.233
23,O=C(NC(=S)N1CCCCC1)c1cccs1,0.578

row,Compound,z-score
1,COc1ccccc1CNC(=S)NCCc1ccccc1,-0.133
2,Cc1ccc(OCC(=O)Nc2ccccc2N2CCOCC2)c(C)c1,0.00977
3,COC(=O)c1cc(=O)n(CCc2ccccc2F)c(=Nc2ccc(F)c(Cl)c2)s1,-0.11
4,Cc1cc(-c2ccccc2)c(C#N)c(=S)[nH]1,0.152
5,Nc1ccc(S(=O)(=O)N2CCCC2)cc1,-0.115
6,CC(C)n1c(O)c(N=NC(=O)Cn2ccc(C(F)(F)F)n2)c2ccccc21,1.13
7,CCN(CC)CCCn1c(=S)[nH]c2ccccc2c1=O,0.126
8,Cc1noc(C)c1S(=O)(=O)N1CCN(c2ccccc2)CC1,-0.073
9,O=C(NC1CCCCC1)C(c1ccc(F)cc1)N(Cc1ccc2c(c1)OCO2)C(=O)c1cnsn1 (configuration not stated),0.366
10,Cc1ccc(C(=O)Nc2nnc(-c3ccco3)o2)cc1,0.435
11,CCC(C)N(C)Cc1cccc(C2(O)CCN(S(=O)(=O)c3ccc(F)cc3)CC2)c1 (configuration not stated),-0.276
12,O=C(NC(=S)Nc1cccc(Cl)c1N1CCCCC1)c1ccc2c(c1)OCCO2,0.413
13,O=C(Cn1c(=O)n(Cc2ccccc2)c(=O)c2ccccc21)NCc1ccco1,-1.05
14,CC(C)c1nc(N2CCOCC2)c(C#N)c2c1CCCC2,6.82 (active)
15,CC(OC(=O)CCc1nc2ccccc2c(=O)[nH]1)C(=O)NC1CCCC1 (configuration not stated),-0.356
16,CC(=O)NC(=S)Nc1ccc(NC(=O)COc2ccc(Cl)cc2Cl)cc1,-0.0173
17,CCN(CC)S(=O)(=O)c1cccc(C(=O)N[C@H](C(=O)Nc2nc3ccccc3s2)C(C)C)c1,0.326
18,CCC(CC)C(=O)N1CCN(Cc2ccc3c(c2)OCO3)CC1,-0.17
19,SC(COCc1ccccc1)CN1CCN(Cc2ccc3c(c2)OCO3)CC1 (configuration not stated),3.02 (active)
20,CC(NC(=O)C1CCCCC1)C(=O)NC1=NCCS1 (configuration not stated),0.00509
21,COC(=O)C1CCCN1C(=O)c1cccs1 (configuration not stated),5.05 (active)
22,Cc1onc(-c2ccccc2Cl)c1C(=O)Nc1cccc2nsnc12,1.17
23,CCN1CCCC1Cn1cnc2c([nH]c3cc(OC)ccc32)c1=O (configuration not stated),-0.271

row,Compound,z-score
1,O=C(NC(=S)Nc1nc2c(ccc3ccccc32)s1)c1cccs1,2.78
2,CCCCOC(=O)c1ccc(NC(=O)c2cnc3n(c2=O)CCS3)cc1,0.203
3,O=C(NCc1cccnc1)c1cccc(Cl)c1,0.278
4,CC(C)n1c(NCCc2ccccc2)nc2c1c(=O)n(C)c(=O)n2C,2.39
5,Cc1ccc(-c2cc(C(=O)N3CCCC3)no2)cc1,-0.457
6,O=c1[nH]c(CN2CCN(c3ccccc3)CC2)nc2ccccc12,0.214
7,Cc1c(NC(=O)C(C)OC(=O)c2cc(Cl)nc(Cl)c2)c(=O)n(-c2ccccc2)n1C (configuration not stated),0.0979
8,Cc1nn(CC(=O)Nc2ccc(S(=O)(=O)N(C)C)cc2)c(C)c1[N+](=O)[O-],-0.0283
9,CCOc1ccc(-c2nc(-c3ccncc3)no2)cc1OCC,2.12
10,CC(C)CC(=O)NC(=S)Nc1ccc(Cl)cn1,2.96
11,NC(=O)C1CCN(Cc2nc3ccccc3c(=O)[nH]2)CC1,-0.276
12,O=C1OC2(CCCCC2)OC(=O)C1=CNc1ccc2c(c1)OCO2,0.207
13,COC(=O)c1cc2ccccc2c(-c2c(O)ccc3ccccc23)c1O,0.0387
14,CCCC(=O)Nc1nc2ccc(S(=O)(=O)N3CCCCC3)cc2s1,-0.273
15,Cc1ccc(Oc2c(C=O)c3ccccc3n2C)cc1,-0.989
16,Cc1cc(C)n2nc(SCC(=O)N3CCc4ccccc43)nc2n1,0.255
17,COc1ccc(C(=O)n2nc(C)cc2C)cc1OC,-0.221
18,CC1=NN2C(=N)/C(=C\c3ccc(SCc4ccccc4)o3)C(=O)N=C2S1,-0.21
19,CC(C)CCn1cnc2c(NCc3ccccc3)ncnc21,2.07
20,C=CCN1C(=O)/C(=C2/Sc3ccccc3N2CCCS(=O)(=O)O)SC1=S,-0.352
